In all, about 290,000 compounds went through this assay and about 890 (0.31%) were called active. No stated cut-off is given here; in the data, active means inhibition mostly above about 52% (no sharp cut-off); inactive means mostly below about 76%. The list comes from a sample in which actives are over-represented; it also holds similar structures and randomly drawn compounds.
Experiment: cell-free HIV fusion peptide-binding blockers – biochemical, uHTS, fluorescence dequenching, primary screen (AID 1986)
Conditions: 30 min, stronger effect = higher value
[1] = measured here: repeat confirmation average inhibition, at 18.6 µM

O=C(CNC(=O)c1ccc(Br)cc1)Nc1ccc(Br)cc1C(=O)c1ccccc1
inhibition (at 20 µM): 1.3% (inactive)

CCOC(=O)N(CC)c1ccc(C(O)(C(=O)OC)C(F)(F)F)cc1 (stereo not drawn)
inhibition (at 20 µM): 1.2% (inactive)

CCCCn1c(=O)c(C(=O)NCc2ccco2)c(O)c2ccccc21
inhibition (at 20 µM): 4.7% (inactive)

Cc1cc(N2CCCC2)ccc1C=C(C#N)C#N
inhibition (at 20 µM): 80.3% (active)

N#CC(C#N)=Cc1ccc(N2CCCC2)cc1
inhibition (at 20 µM): 11.8% (inactive)

Cc1cc(C=C(C#N)C#N)ccc1N1CCCC1
inhibition (at 20 µM): 40.1% (inactive)

c1ccc(-c2[nH]c[n+](CC3CO3)c2-c2ccccc2)cc1 (stereo not drawn)
inhibition (at 20 µM): 12.3% (inactive)

CCOC(=O)c1sc(/N=C/c2c(O)n(-c3ccccc3)c(=O)[nH]c2=O)c(C#N)c1C
inhibition (at 20 µM): -1.7% (inactive)

CC1=C2C3OC(=O)C(C)C3CC[C@@]2(C)C=CC1=O (stereo partly drawn)
inhibition (at 20 µM): -0.7% (inactive)

CCOC(=O)c1nc2ccccc2c(=O)n1-c1ccc(C)cc1
inhibition (at 20 µM): 0.5% (inactive)

CCC(C)c1ccc(N2C(=O)NC(=O)/C(=C/c3cccn3CCOc3ccc(C)cc3)C2=O)cc1 (stereo not drawn)
inhibition (at 20 µM): 65.8% (active) | inhibition [1]: 70.7%

Cc1cc(=O)oc2cc3c(cc12)CCCN3
inhibition (at 20 µM): 0.7% (inactive)

CCc1ccc(N2C(=O)NC(=O)/C(=C\c3cccn3CCOc3ccc(C(C)C)cc3)C2=O)cc1
inhibition (at 20 µM): 59.3% (inactive) | inhibition [1]: 1.8%

Cn1cc(C(=O)c2ccccc2)c2ccccc21
inhibition (at 20 µM): -2% (inactive)

CCCCn1c(=O)c(C=Nc2cccnc2Cl)c(O)n(CCCCl)c1=O
inhibition (at 20 µM): 37.8% (inactive)

COc1ccc(CN2C(=O)NC(=O)/C(=C\c3ccco3)C2=O)cc1
inhibition (at 20 µM): 91.3% (active)

Cc1cc(C)cc(N2C(=O)NC(=O)/C(=C\C=C\c3ccco3)C2=O)c1
inhibition (at 20 µM): 108% (inactive) | inhibition [1]: 13.9%

Cn1c(O)c(/C=C/C=Nc2ccccc2)c(=O)n(C)c1=O
inhibition (at 20 µM): 52.8% (inactive) | inhibition [1]: 27.8%

O=C1NC(=O)N(c2ccc(F)cc2)C(=O)/C1=C/c1ccc2c(c1)CCCN2Cc1ccccc1
inhibition (at 20 µM): 56.3% (active)

NCCc1c[nH]c2ccc(OCc3ccccc3)cc12
inhibition (at 20 µM): -1.2% (inactive)

O=C(O)C1C2c3ccccc3C(c3ccccc32)C1C(=O)Nc1ccccc1 (stereo not drawn)
inhibition (at 20 µM): 4.1% (inactive)

Cc1ccc(OCCn2cccc2/C=C2/C(=O)NC(=O)N(Cc3ccco3)C2=O)cc1
inhibition (at 20 µM): 23.5% (inactive)

O=c1[nH]c(=S)n(-c2ccc(Cl)cc2)c(O)c1C=Nc1ccc(N2CCOCC2)cc1
inhibition (at 20 µM): 102% (active) | inhibition [1]: 80.1%

O=C(c1ccc(Cl)cc1)C12CN3CN(CN(C3)C1)C2
inhibition (at 20 µM): 0% (inactive)

O=c1c(C=Nc2cccnc2Cl)c(O)n(CCCCl)c(=O)n1C1CCCCC1
inhibition (at 20 µM): 71% (active)

CN1CCC(N2CC3CC(C2)c2cccc(=O)n2C3)CC1 (stereo not drawn)
inhibition (at 20 µM): 1.9% (inactive)

CN(C)C(=O)Oc1ccc(Cl)c2cccnc12
inhibition (at 20 µM): 3.9% (inactive)

Cc1ccc(N2C(=O)NC(=O)/C(=C\C=C\c3ccco3)C2=O)cc1
inhibition (at 20 µM): 75.4% (inactive) | inhibition [1]: 16.3%

CCOC(=O)c1c(C)n(C(C)C)c2ccc(OC)cc12
inhibition (at 20 µM): -1.3% (inactive)

Cc1cccc(N2C(=O)NC(=O)/C(=C\C=C\c3ccco3)C2=O)c1
inhibition (at 20 µM): 98.4% (active)

COc1ccc(N2C(=O)NC(=O)/C(=C/c3ccc([N+](=O)[O-])s3)C2=O)cc1
inhibition (at 20 µM): 35.4% (inactive)

O=C1NC(=O)N(Cc2ccccc2)C(=O)/C1=C/C=C/c1ccco1
inhibition (at 20 µM): 146% (inactive)

CCN1/C(=C\C=C\C2=[N+](CC)c3ccccc3C2(C)C)C(C)(C)c2ccccc21
inhibition (at 20 µM): 0.5% (inactive)

O=c1[nH]c(=O)n(-c2ccccc2)c(O)c1/C=C/C=Nc1ccccc1
inhibition (at 20 µM): 147% (inactive)

O=C1NC(=O)N(Cc2ccccc2)C(=O)/C1=C\C=C\c1ccco1
inhibition (at 20 µM): 84.6% (inactive) | inhibition [1]: 15.8%

COP(=O)(OC)C(Nc1ccccn1)c1ccccc1 (stereo not drawn)
inhibition (at 20 µM): -0.3% (inactive)

COc1cccc(C(=O)C2CCCN(C3CCOCC3)C2)c1 (stereo not drawn)
inhibition (at 20 µM): 0.4% (inactive)

Cn1cc(C=C(C#N)C#N)c2ccccc21
inhibition (at 20 µM): 72.4% (active) | inhibition [1]: 90.2%

O=C(/C=C/c1c[nH]c2ccccc12)c1c(O)n(CCc2ccccc2)c(=O)[nH]c1=O
inhibition (at 20 µM): 148% (inactive)

Cc1cc(/C=C2\C(=O)NC(=O)N(c3ccc(Cl)cc3)C2=O)c(C)n1-c1sc2c(c1C#N)CCCC2
inhibition (at 20 µM): 64.4% (inactive) | inhibition [1]: 9%

Cc1cc(C)cc(-n2c(O)c(C=Nc3ccc(N4CCOCC4)cc3)c(=O)[nH]c2=S)c1
inhibition (at 20 µM): 23.1% (inactive)

CN1CCN(c2ccc([N+](=O)[O-])c(SCCO)c2)CC1
inhibition (at 20 µM): -0.1% (inactive)

CNCCc1ccc(OC)c(OC)c1
inhibition (at 20 µM): -0.5% (inactive)

CCOC(=O)c1c(/N=C/C2C(=O)NC(=S)NC2=O)sc2c1CCC2
inhibition (at 20 µM): 81.3% (active)

Cc1ccccc1N1C(=O)NC(=O)/C(=C\c2ccc3c(c2)CCCN3Cc2ccccc2)C1=O
inhibition (at 20 µM): 15.8% (inactive)

O=c1c2ccccc2[nH]c(=S)n1-c1ccc(Br)cc1
inhibition (at 20 µM): -0.2% (inactive)

O=C1NC(=O)N(Cc2ccccc2)C(=O)/C1=C\c1ccco1
inhibition (at 20 µM): 65.1% (inactive) | inhibition [1]: 4.5%

O=[N+]([O-])c1ccc2c(c1)C(c1ccccc1)=NCCN2
inhibition (at 20 µM): 0.2% (inactive)
